Assay outcomes deposited in PubChem by National Center for Advancing Translational Sciences (NCATS).
Shown are actives, neighbours in structure and some others; about 1.8% of the full set was active somewhere.
GLP1R cytotox: qHTS of GLP-1 Receptor Inverse Agonists: Cytotox Screen; 0.13% of 410,000 active; Potency, µM (titrated, usually from 38.3 µM), for inactives: at the highest dose activity change, negative = inhibition, hits mostly inhibitors; HEK293 cAMP-luciferase reporter cells, luminescence, 24 h; AID 624418, 2012;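 also: loss of luciferase light is scored as toxicity; % is scaled to controls: 0 for no effect and ±100 for the full control effect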
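Compound-treated cells are incubated 24 hr at 37 deg C under 5% CO2 after a 12 hour attachment period, then luciferase detection reagent is added and luminescence is measured following 12 min at room temperature; lowered signal indicates toxicity.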
GLP-1R agonist: qHTS of GLP-1 Receptor Agonists. HEK293 GLP-1R CRE-luciferase, luminescence, 4-6 h; cells express a hypersensitive GLP-1R form. Potency, µM (series often up to 45.6 µM), inactives show top-dose activation, hits mostly activators. 0.007% of 380,000 active. AID 624172, 2012; also: % of control where 0% means no effect
GLP-1R inv ag: qHTS of GLP-1 Receptor Inverse Agonists (Inhibition Mode) | Glucagon-like peptide 1 receptor (Homo sapiens), P43220 | HEK293 GLP-1R CRE-luciferase, luminescence, 24 h; GLP-1R form is constitutively active | Potency, µM (doses to about 38.3 µM), inactives show top-dose activity change, negative = inhibition, hits mostly inhibitors | 1.6% of 410,000 active | AID 624417, 2012; also: % is scaled to controls: 0 for no effect and ±100 for the full control effect; nearly all actives have a fitted effect of over 55% in size
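Using stably transfected HEK293 (constitutively active GLP-1R, cAMP-luciferase reporter), compounds were incubated 24 hr and luciferase measured by luminescence.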
PTHR1 agonist: qHTS for PTHR1 Agonists: Primary Screen; HEK293 GP2 PTHR1 cells, GloSensor cAMP luminescence, 1 h; AID 743266, 2014; Potency, µM (series often up to 115 µM), for the others: top-dose activation, actives largely listed as activators; 0.075% of 410,000 active; Parathyroid hormone/parathyroid hormone-related peptide receptor (Homo sapiens), Q03431; also: nearly all actives have a fitted effect of over 55% in size
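HEK-293-derived GP2 cells expressing PTHR1 and a GloSensor cAMP reporter, 3,000/well, plated overnight, given luciferin plus IBMX (each 0.5 mM as added) for 1 h at 37 °C, then compound for 1 h at 37 °C. Luminescence was read after 15 min at room temperature.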
GCN5L2 inh: qHTS Assay for Inhibitors of GCN5L2; GCN5L2 HAT assay, ThioGlo1 CoA-SH fluorescence; Potency, µM (top dose mostly 58.9 µM), for inactives: at the highest dose activity change, negative = inhibition, usual class: inhibitors; 0.21% of 390,000 active; also: % is scaled to controls: 0 for no effect and ±100 for the full control effect
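ThioGlo1-coupled HAT assay: 20nM GCN5L2, 70uM acetyl-CoA, 75uM H3(1-25) peptide, pH 7.5. Fluorescence read at 340/540nm at start and after 20 min at room temperature.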
RGS4 inh: Inhibitors of Regulator of G Protein Signaling (RGS) 4: qHTS; Transcreener GDP fluorescence polarization, RGS4-accelerated GTP hydrolysis; Potency, µM (doses to about 114 µM), without a hit: at the highest dose activity change, negative = inhibition, most hits filed as inhibitors; 0.039% of 390,000 active; AID 504845, 2011; also: % is scaled to controls: 0 for no effect and ±100 for the full control effect; nearly all actives have a fitted effect of over 75% in size
Target sequence (P49798 whole entry, looked up): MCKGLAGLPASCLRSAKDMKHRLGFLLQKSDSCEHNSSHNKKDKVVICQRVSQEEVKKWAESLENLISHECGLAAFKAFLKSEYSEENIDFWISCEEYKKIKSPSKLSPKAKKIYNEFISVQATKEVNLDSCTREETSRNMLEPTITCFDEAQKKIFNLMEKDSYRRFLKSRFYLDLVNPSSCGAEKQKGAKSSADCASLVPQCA
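MLSMR compounds (23 nl, pin-transferred) preincubated 10 min at room temperature with a 500nM (2x) first reagent, then RGS4 at 900nM (2x) plus Transcreener GDP mix added; fluorescence polarization (620/688 nm) read before and after 90 min at 30 °C.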
* = called active by the depositor; i = inactive; u = inconclusive; x = no result given; ! = a repeat was not active; [ ] = another dose, or the depositor's remark. Calls follow the shape of the dose curve; as a rule, active = well fitted curve in the direction sought with a large enough effect; inconclusive = small, poorly fitted or top-dose-only effect, or another doubt; inactive = no such curve, though single readings can be large; an effect the other way counts as inactive or inconclusive. Potency is read from the fitted curve at half-maximal effect.

SMILES | GLP1R cytotox | GLP-1R agonist | GLP-1R inv ag | PTHR1 agonist | GCN5L2 inh | RGS4 inh
CCOC(=O)c1[nH]c(COC(=O)C2CC(=O)N(Cc3ccccc3)C2)c(C(=O)OCC)c1C (stereo not given) | -9% | 2% | -5% | 0%[57.5 µM] | 1% | -5%[11.4 µM]
N#CCc1ccc(OC(=O)c2ccncc2)cc1 | -5% | 1% | 16% | -9% | x | 20%
CCCOc1ccc(/C=N/Nc2cccc([N+](=O)[O-])c2)c(O)c1 | u | 3% | 4.5µM* | -22% | -22% | -19%
COCc1cc(C)nc2sc(C(=O)NN)c(-n3cccc3)c12 | 20% | 0% | 13% | -11% | -4% | 7%
CCc1ccccc1NC(=O)c1ccc(CN2CCC(Cc3ccccc3)CC2)cc1 | u | -2% | 8.9µM* | -12%[57.5 µM] | -6% | -26%
Fc1ccc2cnc(-c3ccccc3)c(-c3ccc(C(F)(F)F)cc3)c2c1 | -29% | 19% | 13µM* | i | -7% | -16%
CN[C@@H](CCCN=C(N)N)C(=O)N[C@@H](CCCCN)C(=O)N1CCC[C@H]1C(=O)N[C@@H](Cc1c[nH]c2ccccc12)C(=O)N[C@H](C(=O)N[C@H](CC(C)C)C(=O)O)C(C)(C)C | x | x | x | x | -15% | x
Cc1nc2ccc(NC(=O)c3ccc(Cl)c(S(=O)(=O)N(C)c4ccccc4)c3)cc2s1 | -1% | 7% | 1.8µM* | -38% | -16% | -13%
CCOC(=O)c1cnc(-n2nc(C)cc2C)nc1NC1CCCC1 | u | 17% | 2.5µM* | -27% | -9% | -10%
O=C(COc1ccc(Cl)cc1)NNC(=O)c1ccccn1 | 0% | -1% | -26% | -24% | -2% | -7%
CC(/C=C/c1ccccc1)=N\NC(N)=S | u | 2% | 2.5µM* | -12% | -1% | -10%[11.4 µM]
CCN(Cc1nc(-c2ccc(OC)cc2)oc1C)S(=O)(=O)c1ccc(Cl)cc1 | 3% | x | 15% | -2% | 26% | -7%
CC(=O)n1cc(N(C(=O)CCl)c2ccc([N+](=O)[O-])cc2)c2ccccc21 | u | -1% | u | -24% | -3% | -16%
O=C(CSc1nc2ccccc2nc1Cc1ccc(Cl)cc1)N1CCN(c2ccccc2)CC1 | 3% | x | 11% | i | -11% | 1%
CCC1=C(c2ccc(C)cc2)S(=O)(=O)N=C1N1CCC(C(=O)Nc2ccccc2F)CC1 | -9% | x | 10% | i | -7% | 8%
O=C1/C(=C\c2cccc(O)c2O)SC(=S)N1Cc1ccccc1 | u | 6% | u | -32% | 20µM* | -48%[56.9 µM]
CC1CCc2c(C(=O)OCC(=O)Nc3cccc(S(=O)(=O)N4CCCCCC4)c3)csc2C1 (stereo not given) | -2% | -3% | 2.5µM* | -21% | -6% | -10%
CCCCc1ccc(NC(=O)CC(C)=O)cc1 | u | -10% | -2% | i | -2% | -18%
Cc1ccc(CNC(=O)CN(c2cc(C)cc(C)c2)S(=O)(=O)c2c(C)noc2C)cc1 | -7% | 0% | u | -29% | 1% | -23%
COc1ccc(C=Cc2ccc3ccccc3n2)c(OC)c1 | 121% | -5% | 4.5µM* | -14% | x | x
COCCNC(=S)N/N=C(\C)c1ccc(Cl)c(Cl)c1 | 7% | 24% | u | 23% | -4% | 2%
S=C(NCc1ccccc1)NNc1ccccc1 | 8.9µM* | 1% | 10µM* | i | -4% | -30%
COc1ccc(CNC(=O)c2ccc(Cl)c(S(=O)(=O)N3CCCCCC3)c2)cc1 | 0% | 6% | 10µM* | -33% | x | x
